Sampled rows, rich in hits. Any-hit rate of the full collection: about 2.3%.
JMJD2E inh = JMJD2E (human) inhibition; B2RXH2; JMJD2E catalytic domain, FDH-coupled NADH fluorescence (FDH is formaldehyde dehydrogenase); Potency, µM (series often up to 57.1 µM), for inactives: at the top dose activity change, negative = inhibition, actives largely listed as inhibitors; 230,000 compounds, 1.6% hits; active = well fitted inhibition curve with a large enough effect, not every such curve was filed as active; inconclusive = small, poorly fitted or top-dose-only effect, or another doubt; inactive = no such curve, though single readings can be large or run the other way;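 also: potency is read from the fitted curve at half-maximal effect; 0% = wells with enzyme and -100% = buffer wells without enzyme; nearly all actives have a fitted effect of over 50% in size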
FBPA coupling cs = counter-screen for Giardia aldolase inhibitors: coupling enzyme system. coupling enzyme system counterscreen, AmpLite Red fluorescence. activity change, negative = inhibition, % at 58.2 µM, hits read low. 290,000 compounds, 0.67% hits. AID 2472; in the data active = activity change below about -30%; also: % is scaled to controls: 0 for no effect and ±100 for the full control effect
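Coupling enzymes only (glyceraldehyde-3-phosphate) + compound, at 57.5 uM final, 10 min RT; add substrate/coupling/AmpLite Red mix, 20 min RT; fluorescence ex 525/em 598 nm. Actives flag coupling-system interference.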
RGS12 GoLoco inh = inhibitors of human Gai1-RGS12 GoLoco interaction (red fluorophore); Gai1:RGS12 GoLoco peptide FP, rhodamine, 10 min; Potency, µM (doses to about 61.6 µM), inactives show top-dose activity, negative = inhibition, hits mostly inhibitors; 230,000 compounds, 0.44% hits; active = well fitted inhibition curve with a large enough effect, not every such curve was filed as active; inactive = no such curve, though single readings can be large or run the other way; also: potency is read from the fitted curve at half-maximal effect; % is scaled to controls: 0 for no effect and ±100 for the full control effect; nearly all actives have a fitted effect of over 30% in size
VDR inh = blocks the human vitamin D receptor; AID 504847; 400,000 compounds, 0.93% hits; P11473; VDR-SRC2-3 peptide fluorescence polarization, 2 h; Potency, µM, inactives show max response, negative = inhibition, hits mostly inhibitors; also: potency is read from the fitted curve at half-maximal effect; % is scaled to controls: 0 for no effect and ±100 for the full control effect
Target sequence (P11473 whole entry, looked up): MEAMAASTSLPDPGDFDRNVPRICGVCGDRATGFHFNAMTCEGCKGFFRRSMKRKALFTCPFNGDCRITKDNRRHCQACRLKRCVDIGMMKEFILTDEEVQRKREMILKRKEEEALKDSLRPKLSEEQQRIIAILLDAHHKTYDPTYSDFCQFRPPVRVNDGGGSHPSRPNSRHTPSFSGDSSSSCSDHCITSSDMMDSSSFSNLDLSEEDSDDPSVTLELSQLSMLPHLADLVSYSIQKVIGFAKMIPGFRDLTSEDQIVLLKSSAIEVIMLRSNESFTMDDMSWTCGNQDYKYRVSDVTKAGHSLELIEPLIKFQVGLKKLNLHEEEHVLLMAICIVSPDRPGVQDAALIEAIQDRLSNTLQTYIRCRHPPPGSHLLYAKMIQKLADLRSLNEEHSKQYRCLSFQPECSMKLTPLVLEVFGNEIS
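FP read-out; VDR + SRC2-3 coactivator peptide; 23 nl compound by pintool; 2 h RT incubation; reagents held at 4 deg C, protected from light.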
HTT ATP protect = Huntington cell model cytoprotection by ATP luminescence; 230,000 compounds, 0.14% hits; Potency, µM (top dose mostly 56.4 µM), for inactives: cytoprotection (ATP increase), hits mostly activators; PC12 HTT-Q103 induced, cytoprotection, ATP luminescence, 40 h; also: potency is read from the fitted curve at half-maximal effect; % of control where 0% means no effect; nearly all actives have a fitted effect of over 45% in size
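ATP quantification (ATPlite) reports survival of PC12 cells in which tebufenozide, 100 nM final, switches on Htt exon 1 with 103 glutamines linked to GFP; compounds are titrated.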
HttQ103 aggreg = reduces HttQ103-GFP aggregates in PC12 cells; PC12 HttQ103-GFP aggregates, Acumen cytometry, 40 h; Potency, µM (series often up to 46.1 µM), for inactives: at the highest dose activity change, negative = inhibition, hits mostly inhibitors; 220,000 compounds, 1.1% hits; AID 1688; also: potency is read from the fitted curve at half-maximal effect; % is scaled to controls: 0 for no effect and ±100 for the full control effect; nearly all actives have a fitted effect of over 60% in size
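Aggregate formation scored by laser-scanning cytometer (488 excitation, 500–530 emission) in lysed PC12 cells expressing Q103-GFP after 100 nM tebufenozide induction; library tested in dose series, with ATPLite reagent added in the multiplex.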
An asterisk follows results filed as active; ? = inconclusive; · = no result shown; ! = a repeat was not active; [ ] = another dose, or the depositor's remark. Unless noted, calls follow the shape of the dose curve; as a rule, active = well fitted curve in the direction sought with a large enough effect; inconclusive = small, poorly fitted or top-dose-only effect, or another doubt; inactive = no such curve, though single readings can be large; an effect the other way counts as inactive or inconclusive.

SMILES	JMJD2E inh	FBPA coupling cs	RGS12 GoLoco inh	VDR inh	HTT ATP protect	HttQ103 aggreg
O=c1c(-c2cc(O)c(O)c(O)c2)coc2cc(O)c(O)c(O)c12	2.8µM*	-71*	-14%	14µM*	-64%	·
COc1ccc(S(=O)(=O)Cc2ccc(C(=O)N3CCN(c4cc(Cl)ccc4C)CC3)o2)cc1	-8%	-4	0%	-7%	27%	18µM*
NC(N)=Nc1nc2ccc([N+](=O)[O-])cc2[nH]1	6%	-2	0.35µM*!	-23%	8%[10 µM]	2%[9.22 µM]
Cc1ccc(-n2nc(C)c3c(C(F)(F)F)cc(-c4cccnc4)nc32)cc1C	·	·	·	9%	·	·
CCCC(O)(CCC)C(=O)NN1CCCCC1	5%	0	1%	79µM*	-2%	0%
Cc1cccc(N2C(S)=C(C#N)C(=O)NC23CCCCC3)c1	0%	5	-14%	45µM*	15%[10 µM]	1%
O=[N+]([O-])c1cccc(Cl)c1	·	·	2%	·	-5%	·
COc1ccc(NC(=O)Cn2cnc3ccc(S(=O)(=O)N4CCC(C)CC4)cc3c2=O)cc1OC	·	·	·	-5%	·	·
O=c1ccc(=O)n(-c2ccccc2)[nH]1	-1%	2	-30%	-24%	4%[10 µM]	-9%[9.22 µM]
C[C@]12CC[C@@H]3c4ccc(O)cc4CC[C@H]3[C@@H]1C[C@H](O)C2O (some centres undefined)	·	·	12%	-4%	5%	3%
COC(=O)N1C(C)=Cc2ccccc2C1C/C(C)=C/C(C)=O (centres undefined)	-5%	0	-4%	14%	-7%	·
Cc1c(-c2nsc(NC(=O)c3cccs3)n2)nnn1-c1ccc(F)cc1	·	·	·	0%	·	·
O=C(CSc1nc2ccccc2c(=O)n1Cc1ccccc1)Nc1ccc(Br)cc1C(=O)O	·	4	·	?	·	·
COC(=O)c1ccc(NC(=O)CSc2ccccc2)cc1	1%	1	16%	50µM*	12%[10 µM]	15%
COc1ccccc1-c1cncnc1N(C)Cc1ccco1	·	-1	-3%	?	-21%	·
Cc1nnc(NC(=O)c2nc(S(=O)(=O)Cc3ccccc3C)ncc2Cl)s1	·	1	·	35µM*	·	·
O=c1c2c([N+](=O)[O-])cc([N+](=O)[O-])cc2sn1Cc1ccccc1	·	1	·	22µM*	·	·
O=C(/C=C/c1ccccc1)CCN1CCCCC1	·	·	·	28µM*	·	·
CCc1nnc(NC(=O)c2nc(Cl)ccc2Cl)s1	·	·	·	-8%	·	·
CC1(C)CC(=O)C2=C(C1)N(Cc1ccco1)C(=O)C2(NC(=O)C1CCCCC1)C(F)(F)F (centres undefined)	3%	-5	4%	-7%	-4%	5.6µM*
Cc1cc(C(=O)CSc2nnc(-c3ccco3)o2)c(C)n1-c1ccc2c(c1)OCCO2	-4%	-17	12%	1%	10%[10 µM]	8.9µM*
Oc1ccc([C@@H]2CNCCc3c2cc(O)c(O)c3Cl)cc1	11µM*	-9	-7%	·	-5%	·
Fc1ccc(-c2nn3c(C4COc5ccccc5O4)nnc3s2)cc1 (centres undefined)	-5%	4	-1%	?	-29%	-3%
CSc1sc(-c2n[nH]c(=S)n2C)c2c1C=CCC2	?	-34*	3%	-4%	14%[10 µM]	4%[9.22 µM]
CC1(C)OCC(CSC2=C(SCC3COC(C)(C)O3)C(=O)c3ncccc3C2=O)O1 (centres undefined)	1µM*	-87*	-34%	·	-69%	·
SMILES	JMJD2E inh	FBPA coupling cs	RGS12 GoLoco inh	VDR inh	HTT ATP protect	HttQ103 aggreg
COc1cc(OC)c(NC(C)C(=O)NCc2ccccc2)cc1Cl (centres undefined)	-29%	-50*	8%	-8%	-33%	-10%
COc1cccc(OC)c1C(=O)Nc1ccc2c(c1)Cc1ccccc1-2	?	0	-3%	13%	15%[10 µM]	12%[9.22 µM]
CC1(C)CC1C(=O)N/C(=C/CCCCSCC(N)C(=O)O)C(=O)O (centres undefined)	·	4	·	-16%	2%	-4%
[O-]/C(=C(\C(=S)Nc1cccc2ccccc12)[n+]1ccccc1)c1ccc2c(c1)OCCO2	?	-46*	19%	-9%	15%	-11%[9.22 µM]
CCc1ccc(NC(=O)CSC2=Nc3ccccc3C3=NC(CCC(=O)NCc4ccco4)C(=O)N23)cc1 (centres undefined)	·	·	·	-2%	·	·
O=C(Nn1cc(C(=O)Nc2ccccc2F)c2ccccc2c1=O)c1cnccn1	-3%	-11	-28%	13%	-31%	?
CNc1ccccc1	·	·	0%	-3%	1%	·
N#CCCN(C(=O)COC(=O)Cc1c[nH]c2ccccc12)c1ccccc1	·	·	·	-5%	·	·
CNc1ccc(Br)cc(C(=O)/C=C/c2ccc3c(c2)OCO3)c1=O	?	-28	69%	79µM*	-37%	2%
CC(=O)Nc1ccc(S(=O)(=O)N2CCN(C(=O)c3ncoc3-c3ccccc3C)CC2)cc1	·	1	·	-8%	·	·
COc1ccc(CCNC(=O)c2ccc3c(c2)N(Cc2ccc(Cl)cc2)C(=O)c2ccccc2S3)cc1OC	·	·	·	3%	·	·
CCOCCCNC(=O)c1cc(Sc2cccc(Cl)c2)nc2ccccc12	·	·	·	10%	·	·
Cc1ccc(S(=O)(=O)N2C(=O)/C(=C3\SC(=S)NC3=O)c3ccccc32)cc1	-4%	-1	-1%	·	·	0.79µM*
CC(=O)Nc1ccc(S(=O)(=O)NNc2ccc([N+](=O)[O-])cc2)cc1	·	-2	·	89µM*	·	·
O=C(NC(=S)/C(=C1\CCCCCN1)[N+](=O)[O-])c1ccccc1	·	·	·	-23%	·	·
O=C1NC(=O)[C@@H]2C3c4ccccc4C=CN3[C@H](C(=O)c3cccs3)[C@H]12 (some centres undefined)	?	-43*	-36%	·	-24%	-11%
CC(=O)c1ccc(OC(=O)CCc2nc3ccccc3s2)cc1	-10%	-2	18%	40µM*	10%	?
Cc1ccc(/C=C/C(=O)NCCc2ccccc2)o1	·	5	·	71µM*	·	·
CCC(=O)N1Cc2ccccc2-c2ccccc2C1=O	?	1	9%	-2%	3%[0.074 µM]	5.6µM*
C[C@@H]1C[C@](C)(C(=O)c2ccco2)C=C1c1ccco1	-9%	0	-1%	?	-44%	·
Cc1ccc(NC(=O)O/N=C/c2ccc(N(C)C)cc2)cc1	·	-4	·	-14%	·	·
O=C1CCCC2=C1C(c1cccs1)Nc1ccc3ncccc3c12 (centres undefined)	?	-4	17%	-15%	-52%	9%
Cc1ccc(CNC(=O)c2ccc3c(c2)NC(=O)C(CS(=O)(=O)Cc2cccc(C)c2)N3)cc1 (centres undefined)	·	·	·	12%	·	·
Cc1sc2nc(SCC(=O)N3CCOCC3)[nH]c(=O)c2c1-c1ccccc1	·	3	·	-3%	·	·
Oc1ccc(CN2CCCc3ccccc32)c2cccnc12	8.9µM*	-3	-2%	79µM*	28%[10 µM]	?
COc1c(O)c(O)cc2c1oc1c3ccccc3oc(=O)c21	16µM*	-14	-30%	·	-13%	·
O=Nc1[nH]c(=O)c(/C=C(\O)c2ccccc2)nc1NO	·	4	·	10%	·	·
